The text below walks through data of PubChem BioAssay (EPA / NIEHS).

The structures appear in SMILES notation. Inconclusive results are not listed. The source made the active and inactive calls. How the source made its calls: active means hit-call score of the fitted dose curve at least 0.9, where 1 is the maximum; inconclusive means response in the unintended direction; inactive means score below 0.9.

Read-out in this assay: ABC Transporter (ABCB11), ABCB11 (gene 8647)
Nature of the assay: CLD_ABCB11_6hr: CellzDirect (CLD) Gene Expression Assay for ABC Transporter (ABCB11) at 6 hours (AID 2283675).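 Further: hits raise ABCB11 mRNA level so AC50 marks induction.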 On the procedure: CLD_6hr is a cell-based, multiplexed-readout assay that uses hepatocyte, a human liver primary cell, with measurements taken at 6 hours after chemical dosing in a 96-well plate.CLD_ABCB11_6hr is one of 16 assay component(s) measured or calculated from the CLD_6hr assay. It is designed to make measurements of mRNA induction, a form of inducible reporter, as detected with chemiluminescence signals by Quantitative Nuclease Protection Assay (qNPA) technology.Data from the assay component CLD_ABCB11_6hr was analyzed at the endpoint, CLD_ABCB11_6hr, in the positive analysis fitting direction relative to DMSO as the negative control and baseline of activity. Using a type of inducible reporter, gain-of-signal activity can be used to understand changes in the reporter gene as they relate to the gene ABCB11. Furthermore, this assay endpoint can be referred to as a primary readout. To generalize the intended target to other relatable targets, this assay endpoint is annotated to the transporter intended target family, where subfamily is ABC transporter.
Human hepatocyte cultures were treated daily for two consecutive days with fresh dosing solutions containing appropriate concentrations of the 320 ToxCast chemicals (chemical identities were blinded to CellzDirect and other ToxCast collaborators), vehicle control (0.2% DMSO), and positive control inducers as summarized in Table 1. Due to the large number of treatment groups and chemicals examined, the ToxCast chemicals were divided into two groups (spanning two independent cultures of hepatocytes from separate donor preparations (Hu778: ToxCast plates 1 and 2; Hu776: ToxCast plates 3 and 4). Each preparation of human hepatocyte cultures was treated with respective vehicle control, medium only control, set of six positive controls/reference chemicals for the five hepatic receptor pathways, and a subset of eight of the ToxCast chemicals (indoxacarb, pyrithiobac-sodium, norflurazon, cyhalofop-butyl, methomyl, thiram, acetochlor, and propiconazole). These replicate data, coupled with internal replicates designed within the blinded ToxCast chemical library, provided additional data to evaluate interindividual differences between hepatocyte preparations and their potential impact on chemical profiles.Cell morphology and integrity were evaluated using phase-contrast microscopy as an indicator of hepatocyte cell health (Tyson & Green, 1987). Cultures for each treatment group (i.e., media, vehicle [0.2% DMSO], positive control inducers [multiple concentrations], and the ToxCast chemicals [multiple concentrations]) were observed and cell morphology was assessed relative to vehicle control cultures at each harvest time point (0, 6, 24, or 48 h). […] Images were evaluated at the conclusion of the study to assess changes in cell integrity and account for the effects of chemical exposure on uncharacteristic changes in concentration-dependent gene expression profiles. The results from these determinations of apparent cytotoxicity were annotated (yes/no) alongside the corresponding qNPA data for reference.At the conclusion of each treatment period, hepatocyte cultures (96-well) were washed with 1 volume of HBSS, lysed by addition of 25 ul ArrayPlate lysis buffer (HTG, Tucson, AZ), and 70 ul/well of Denaturation Oil, denatured by incubation at 95C for 10 min, and frozen at approximately -70C until analysis by nuclease protection assay (qNPA) (Roberts et al., 2007). For qNPA analysis, cell lysates were thawed at 50C for approximately 30 min, qNPA probes were added, and samples were incubated at 95C for 10 min to begin the detection process by denaturing the target RNA, dissociating the duplexes and secondary structure hybridization. At the conclusion of the hybridization period, S1 nuclease reagent was added to each sample to digest all nonprotected nucleotides at 50C for 60-90 min. […]
In the case of `Nc1c(Cl)c(Cl)nc(C(=O)O)c1Cl`, the outcome was inactive.

`CCNP(=S)(OC)O/C(C)=C/C(=O)OC(C)C` (stereo not given): the compound was classed as inactive.

As for `CCOP(=S)(OCC)Oc1nc(Cl)n(C(C)C)n1`, the result was inactive.

Consider `OC(c1ccc(Cl)cc1)(c1ccc(Cl)cc1)C(Cl)(Cl)Cl`, for which the compound was called inactive.

As for `COC(=O)NS(=O)(=O)c1ccc(N)cc1`, the compound was classed as inactive.

Consider `COCC(C)N(C(=O)CCl)c1c(C)csc1C` (stereo not given), for which the result was inactive.

Take `C=CCOC(=O)C(C)(C)OC(=O)c1cc(-n2c(=O)cc(C(F)(F)F)n(C)c2=O)ccc1Cl`: the outcome was inactive.

`CC1(C)CCC(=Cc2ccc(Cl)cc2)C1(O)Cn1cncn1` (stereo not given): the result was inactive.

With `COP(=S)(OC)Oc1ccc([N+](=O)[O-])c(C)c1`, the compound was classed as inactive.

For `CC1(C)CON(Cc2ccccc2Cl)C1=O`, the call was inactive.

With `Clc1cccc(C(Cl)(Cl)Cl)n1`, the call was inactive.

As for `Clc1nc(Cl)nc(Nc2ccccc2Cl)n1`, the outcome was inactive.

Regarding `Cc1nc(N(C)C)nc(OC(=O)N(C)C)c1C`, the compound was called inactive.

Take `CO/N=C(/C1=NOCCO1)c1ccccc1Oc1ncnc(Oc2ccccc2Cl)c1F`: the compound was called inactive.

On to `O=C1C2CC=CCC2C(=O)N1SC(Cl)(Cl)Cl` (stereo not given), for which the compound was called inactive.

As to `CCOc1nc(F)cc2nc(S(=O)(=O)Nc3c(Cl)cccc3Cl)nn12`, the outcome was inactive.

With `O=C(O)c1c(Cl)ccc2cc(Cl)cnc12`, the outcome was inactive.

In the case of `O=P(O)(O)CCCl`, the result was inactive.

`COC(=O)N(C(=O)N1CO[C@@]2(C(=O)OC)Cc3cc(Cl)ccc3C2=N1)c1ccc(OC(F)(F)F)cc1`: the compound was called inactive.

For `CC(C)N1C(=O)N(c2ccccc2)CSC1=NC(C)(C)C`, the compound was called inactive.

As to `COP(=S)(OC)SCn1nnc2ccccc2c1=O`, the outcome was inactive.

For `CCOc1nc(C(Cl)(Cl)Cl)ns1`, the call was inactive.

Turning to `CS(=O)(=O)c1cc(C(F)(F)F)ccc1C(=O)c1cnoc1C1CC1`, the compound was called inactive.

For `CS(=O)(=O)c1ccc(C(=O)C2C(=O)CCCC2=O)c([N+](=O)[O-])c1`, the compound was classed as inactive.

Regarding `CNC(=O)Oc1cccc2ccccc12`, the result was inactive.

For `COP(=O)(OC)O/C(C)=C/C(=O)N(C)C`, the result was inactive.

For `Nc1c(Cl)c(F)nc(OCC(=O)O)c1Cl`, the outcome was inactive.

For `CC(C)N1C(=O)c2ccccc2NS1(=O)=O`, the outcome was inactive.

Regarding `COCc1cnc(C2=NC(C)(C(C)C)C(=O)N2)c(C(=O)O)c1` (stereo not given), the outcome was inactive.

For the compound `COc1cc(Cl)c(OC)cc1Cl`, the call was inactive.

Regarding `O=c1n(Cl)c(=O)n(Cl)c(=O)n1Cl`, the compound was called inactive.

For `CC(C)(C)C(=O)C(Oc1ccc(Cl)cc1)n1cncn1` (stereo not given), the call was inactive.

In the case of `CCCC(=NOCC)C1=C(O)CC(CC(C)SCC)CC1=O` (stereo not given), the result was inactive.

As to `CSC(=O)c1c(C(F)F)nc(C(F)(F)F)c(C(=O)SC)c1CC(C)C`, the outcome was inactive.

`CC(C)=CC1C(C(=O)OCc2coc(Cc3ccccc3)c2)C1(C)C` (stereo not given): the compound was classed as inactive.

Consider `O=C(Nc1ccccc1-c1ccc(Cl)cc1)c1cccnc1Cl`, for which the call was inactive.

Consider `CCOP(=O)(OCC)Oc1nc(Cl)c(Cl)cc1Cl`, for which the compound was called inactive.

As for `COc1ccc(-c2ccccc2)cc1NNC(=O)OC(C)C`, the compound was called inactive.

With `N#Cc1c(Cl)cccc1Cl`, the compound was classed as inactive.

On to `CCOc1cc(C(C)(C)C)ccc1C1COC(c2c(F)cccc2F)=N1` (stereo not given), for which the compound was called inactive.
